From PubChem BioAssay (NCI)
Where “and” joins values, the source holds several entries; their conditions need not be identical. Identical values can stand only once. This is part of a sample that, as a whole, favours compounds with a hit. Of some 83,000 tested, about 20% had one in any assay.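 Percent growth is the endpoint: 0 to 100 indicates growth inhibition (40 means 60% inhibition), 0 means no net growth, and negative values indicate cell death.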 Calls of active or inactive are those of the source. Rule for the calls: active = growth percent below 10; inactive = the rest.

test system: UO-31 renal; assay: NCI-60 one-dose screen, 48 h (100 = growth as untreated, 0 = no growth, -100 = all killed); conditions: 10 µM unless noted

Structure (SMILES)	growth
O=C(CSc1nc2c(c(=O)[nH]1)CCCC2)Nc1ccccc1C(=O)O	82.3% (inactive)
N/C(=N\c1nc2ccccc2s1)NC(=O)Nc1ccccc1[N+](=O)[O-]	26.8% (inactive)
FC(F)(F)c1cc2c(Cl)ncnc2n1CCN1CCOCC1	-92.7% (active)
O=C(NNC(=O)c1ccc(OCc2nc3ccc(Cl)cc3[nH]2)cc1)Nc1ccc(Cl)c(Cl)c1	84.7% (inactive)
Clc1ccc(-c2nc3c4c(-c5ccccc5)c(-c5ccccc5)n(Cc5ccccc5)c4ncn3n2)cc1	1.71% (active)
COc1c(B(O)O)cc(F)cc1-c1nc2c(F)cc3[nH]ncc3c2c2c1CCCC2	3.57% (active)
C/C(=N\Nc1ccc(C(=O)O)cc1)c1cnn(-c2cc(=O)[nH]c3ccc(C)cc23)c1C	67.9% (inactive)
O=C1Nc2cc(-c3ccc(NS(=O)(=O)c4ccc([N+](=O)[O-])cc4)cc3)ccc2/C1=C/c1ccc[nH]1	34.9% (inactive)
COc1ccc(NC(=O)CSc2nnc(-c3ccc(-c4nc5ccc(Cl)cc5[nH]4)cc3)o2)cc1	71.4% (inactive)
COc1ccc2[nH]c(O)c(N=Nc3nc(-c4ccc(C#N)cc4)cs3)c2c1	18.3% (inactive)
COc1ccc(-c2nc3ccc(-c4nnc(SCC(=O)Nc5ccc(/C(C)=N\O)cc5)o4)cc3[nH]2)cc1	87.5% (inactive)
CCCCCCCCCCCCCCCCCC(=O)Nc1ccc(OC)cc1	88.8% (inactive)
CCN1C(=O)N(CC)C2NNC(Sc3c(C(=O)O)c4ccccc4n(CCC(C)C)c3=O)=NC21 (stereo not given)	28.1% (inactive)
COc1ccc(/C=C/c2nc3ccccc3n3c(-c4cccc([N+](=O)[O-])c4)nnc23)cc1	-90.3% (active)
COc1ccc(NC(=O)N/N=C/c2c[nH]c3ccccc23)cc1	40.3% (inactive)
CCC(=O)c1cc(C(=O)OC)c2ccc3c4ccccc4ccc3n12	52.9% (inactive)
Cc1oc(-c2ccccc2)nc1CN[C@@H]1C[C@@H]2C[C@H]([C@H]1C)C2(C)C	23.9% (inactive)

test system: TK-10 renal; assay: as above; conditions: 10 µM unless noted

Structure (SMILES)	growth
C=CC(=O)N1CCN(c2ccc3nc4c(nc3c2C(F)(F)F)C(=O)c2ncccc2C4=O)CC1	111% (inactive)
O=C(N/N=C/c1ccc(-c2cccc([N+](=O)[O-])c2)s1)c1[nH]c2ccc(Br)cc2c1-c1ccccc1	101% (inactive)
CCCCNc1ccc2c3c(cccc13)C(=O)N(NCC(O)COc1ccc3c(C)cc(=O)oc3c1)C2=O (stereo not given)	153% (inactive)
CC(=O)Nc1cccc(-n2c(COc3ccc(Br)cc3)nc3ccccc32)c1	119% (inactive) and 110% (inactive)
CC(=O)c1c2c(c3ccc4c5ccccc5ccc4n13)C(=O)c1ccccc1C2=O	118% (inactive)
CC1=NN(C2=NC(=O)C(CC(=O)Nc3ccccc3C(F)(F)F)S2)C(c2ccc(N(C)C)cc2)C1 (stereo not given)	71.5% (inactive)
Cc1ccc(C2CC(c3ccc(NC(=O)Nc4ccccc4)cc3)=NN2c2ccc(S(C)(=O)=O)cc2)cc1 (stereo not given)	21.7% (inactive)
O=C(CSc1nc2sc3c(c2c(=O)n1-c1ccc(Cl)cc1)CCCC3)N/N=C/C=C/c1ccccc1	-19% (active)
O=C(COc1ccc(/C=C2/C(=O)Nc3ccc(Cl)cc32)cc1)Nc1ccc(Br)cc1	-65.4% (active)
CC(C)(C)OC(=O)N1CCC2(CC1)Oc1ccccc1[C@H]1CC(c3ccc(Br)cc3)=NN12	131% (inactive)
N#Cc1c(-c2ccc(F)cc2)nc(SCc2ccc(F)cc2)nc1N1CCNCC1	-25% (active)
Cc1ccc(/C=C/C(=O)c2ccc(S(=O)(=O)NCCNc3nc(N(C)C)nc(N4CCOCC4)n3)cc2)cc1	112% (inactive)
ClC(Cn1ncc2c(Nc3cccc(Br)c3)nc(SCCN3CCOCC3)nc21)c1ccc(Br)cc1 (stereo not given)	40.9% (inactive)
COc1ccc(N=Nc2c(N)nn3c(N)c(C#N)c(-c4ccccc4)nc23)cc1	57.4% (inactive)
Cc1cccc(-c2ccccc2Oc2ccc3nnc(Cl)n3n2)c1	103% (inactive)
CCN1CCN(Cc2ccc(C(=O)Nc3cccc(Nc4ccc5c(OC)cccc5n4)c3)cc2C(F)(F)F)CC1	-86.2% (active)
N#CCc1nnc(NC(=O)c2ccc(-n3c(=O)[nH]c4ccccc4c3=O)cc2)s1	104% (inactive)
COc1cc(NC(=O)CSc2nnc(-c3ccc(-c4nc5ccc(Cl)cc5[nH]4)cc3)o2)cc(OC)c1OC	93.9% (inactive)
c1n[nH]cc1-c1nc2ccc3cn[nH]c3c2c2c1CCCC2	104% (inactive)

Structure (SMILES)	growth
Cc1ccccc1NC(=O)c1cccc(NC(=O)CCl)c1	88.2% (inactive)
COc1ccc(-c2cc(-c3cc(OC)c(OC)c(OC)c3)[nH]c(=O)c2C#N)cc1	40.8% (inactive)
O=C(CSc1nc2c(c(=O)[nH]1)CCCC2)Nc1ccccc1C(=O)O	106% (inactive)
N/C(=N\c1nc2ccccc2s1)NC(=O)Nc1ccccc1[N+](=O)[O-]	52.8% (inactive)
FC(F)(F)c1cc2c(Cl)ncnc2n1CCN1CCOCC1	102% (inactive)
O=C(NNC(=O)c1ccc(OCc2nc3ccc(Cl)cc3[nH]2)cc1)Nc1ccc(Cl)c(Cl)c1	110% (inactive)
Clc1ccc(-c2nc3c4c(-c5ccccc5)c(-c5ccccc5)n(Cc5ccccc5)c4ncn3n2)cc1	24.1% (inactive)
COc1c(B(O)O)cc(F)cc1-c1nc2c(F)cc3[nH]ncc3c2c2c1CCCC2	21.3% (inactive)
C/C(=N\Nc1ccc(C(=O)O)cc1)c1cnn(-c2cc(=O)[nH]c3ccc(C)cc23)c1C	104% (inactive)
O=C1Nc2cc(-c3ccc(NS(=O)(=O)c4ccc([N+](=O)[O-])cc4)cc3)ccc2/C1=C/c1ccc[nH]1	-2.87% (active)
COc1ccc(NC(=O)CSc2nnc(-c3ccc(-c4nc5ccc(Cl)cc5[nH]4)cc3)o2)cc1	112% (inactive)
COc1ccc2[nH]c(O)c(N=Nc3nc(-c4ccc(C#N)cc4)cs3)c2c1	55.3% (inactive)
COc1ccc(-c2nc3ccc(-c4nnc(SCC(=O)Nc5ccc(/C(C)=N\O)cc5)o4)cc3[nH]2)cc1	111% (inactive)
CCCCCCCCCCCCCCCCCC(=O)Nc1ccc(OC)cc1	99.8% (inactive)
CCN1C(=O)N(CC)C2NNC(Sc3c(C(=O)O)c4ccccc4n(CCC(C)C)c3=O)=NC21 (stereo not given)	62.1% (inactive)
COc1ccc(/C=C/c2nc3ccccc3n3c(-c4cccc([N+](=O)[O-])c4)nnc23)cc1	-47.3% (active)
COc1ccc(NC(=O)N/N=C/c2c[nH]c3ccccc23)cc1	74.4% (inactive)
CCC(=O)c1cc(C(=O)OC)c2ccc3c4ccccc4ccc3n12	63.9% (inactive)
Cc1oc(-c2ccccc2)nc1CN[C@@H]1C[C@@H]2C[C@H]([C@H]1C)C2(C)C	80.8% (inactive)
